Data published in PubChem BioAssay (EPA / NIEHS).
Values joined by “and” are separate entries in the source; they are usually repeats but may differ in a detail not shown here. Identical values can stand only once. Results filed as inconclusive are left out. Some compounds were tested as several samples or in several runs, with calls that do not always agree. Active and inactive are the calls of the source. Rule for the calls, unless noted: active = hit-call score of the fitted dose curve at least 0.9, where 1 is the maximum; inactive = score below 0.9.

Columns and labels:
[1] = APR_HepG2_CellCycleArrest_1hr: Apredica 1-hour HepG2 Assay for Cell Cycle Arrest (AID 2282666); conditions: high-content imaging, actives raise or lower the signal
Outline: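 HepG2 cells exposed for 1 h to 0.39–200 uM compound (0.5% DMSO). Fixed, Hoechst-stained nuclei imaged by ArrayScan; DNA content quantified by Cell Cycle analysis; bidirectional fit against DMSO.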

[2] = ACEA_ER_80hr: ACEA Biosciences xCELLigence Real-Time Cell Analysis on Estrogen Receptor Agonism for Proliferation (AID 2282667; active = hit-call score of the fitted dose curve at least 0.9, where 1 is the maximum); conditions: T47D proliferation, impedance (xCELLigence), 80 h
Outline: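 Real-time impedance growth kinetics of human T-47D breast cells read 80 h after dosing, gain-of-signal fitted relative to DMSO. Compounds: 1:4 serial series, top final concentration 100 uM, n = 2.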

[3] = APR_HepG2_NuclearSize_1hr: Apredica 1-hour HepG2 Assay for Nuclear Size (AID 2282670); conditions: high-content imaging, actives raise or lower the signal
Outline: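 HepG2 cells dosed 1 hr with 0.39–200 uM compound (0.5% DMSO), formaldehyde-fixed, Hoechst 33342-stained and imaged at 20x; nuclear diameter from nuclear stain, fitted bidirectionally against DMSO.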

[4] = APR_HepG2_MitoticArrest_1hr: Apredica 1-hour HepG2 Assay for Mitotic Arrest (AID 2282672); conditions: high-content imaging, actives raise or lower the signal
Outline: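 HepG2 cells exposed 1 hr to compounds at 0.39–200 uM (0.5% v/v DMSO final), then fixed in 3.7% formaldehyde and immunostained for phospho-histone H3 with Hoechst 33342. Mitotic arrest scored by automated fluorescence imaging, fitted bidirectionally versus DMSO.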

[5] = APR_HepG2_P-H2AX_1hr: Apredica 1-hour HepG2 Assay for H2AX Phosphorylation (AID 2282673); conditions: high-content imaging, actives raise or lower the signal
Outline: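 HepG2 dosed 1 hr at 0.39-200 uM (0.5% DMSO final), duplicate. Fixed in 3.7% formaldehyde, Triton permeabilized, immunostained for phospho-histone H2A.x (1:200) with Hoechst 33342; ArrayScan 20x imaging, bidirectional fit vs DMSO.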

[6] = APR_HepG2_MitoMass_1hr: Apredica 1-hour HepG2 Assay for Mitochondrial Mass (AID 2282674); conditions: high-content imaging, actives raise or lower the signal
Outline: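 HepG2 cells dosed 1 hr with 0.39-200 uM compound (0.5% DMSO), duplicate wells. Mitochondria stained with 250 nM MitoTracker Red CMXRos for 30 min before formaldehyde fixation, imaged at 20x by ArrayScan; bidirectional fit versus DMSO.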

[7] = APR_HepG2_CellCycleArrest_24hr: Apredica 24-hour HepG2 Assay for Cell Cycle Arrest (AID 2282905); conditions: imaging, actives raise or lower the signal;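 note: cell cycle arrest scored as ratio of 2N to 4N nuclear DNA content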
Outline: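 Cell cycle arrest is scored from nuclear DNA content measured by high-content imaging of Hoechst 33342-stained HepG2 cells following 24-hour treatment at ten concentrations up to 200 uM, with DMSO as baseline.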

[8] = APR_HepG2_NuclearSize_24hr: Apredica 24-hour HepG2 Assay for Nuclear Size (AID 2282907); conditions: high-content imaging, actives raise or lower the signal
Outline: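 Compounds in DMSO (final 0.5%) were added to human HepG2 hepatoma cells at ten concentrations up to 200 uM for 24 hr. Fixed nuclei were stained with Hoechst 33342, and nuclear diameter was quantified from automated images.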

[9] = APR_HepG2_MicrotubuleCSK_24hr: Apredica 24-hour HepG2 Assay for Microtubule CSK Stabilty (AID 2282909); conditions: HepG2 microtubule cytoskeleton imaging, actives raise or lower the signal
Outline: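 Steps: dose HepG2 for 24 h (0.39–200 uM, 0.5% DMSO); fix 30 min in 3.7% formaldehyde at room temperature; permeabilize; stain alpha-tubulin 60 min; image microtubule cytoskeleton at 20x. Signal change fitted in both directions relative to DMSO.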

[10] = APR_HepG2_MitoticArrest_24hr: Apredica 24-hour HepG2 Assay for Mitotic Arrest (AID 2282910); conditions: high-content imaging, actives raise or lower the signal
Outline: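 HepG2 human liver cells were exposed to compounds at 0.39–200 uM (10 concentrations, duplicate) in 0.5% v/v DMSO for 24 hr, then fixed and immunostained for phospho-histone H3 with Hoechst 33342. Mitotic arrest came from HCS fluorescent imaging, fitted bidirectionally against DMSO.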

[11] = APR_HepG2_MitoMembPot_24hr: Apredica 24-hour HepG2 Assay for Mitochondrial Membrane Potential (AID 2282911); conditions: imaging, actives raise or lower the signal
Outline: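 Mitochondrial membrane potential imaged via MitoTracker Red CMXRos (250 nM, 30 min pre-fixation) in fixed HepG2 cells with Hoechst nuclear identification. Ten concentrations 0.39–200 uM, 24 h treatment, 0.5% DMSO; CCCP as positive control.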

[12] = APR_HepG2_MitoMass_24hr: Apredica 24-hour HepG2 Assay for Mitochondrial Mass (AID 2282912); conditions: high-content imaging, actives raise or lower the signal
Outline: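 The liver line HepG2 was dosed in duplicate across a 0.39–200 uM series, with final DMSO held at 0.5% v/v, and harvested at 24 hr. High-content imaging measured mitochondrial dye staining.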

[13] = APR_HepG2_CellCycleArrest_72hr: Apredica 72-hour HepG2 Assay for Cell Cycle Arrest (AID 2282914); conditions: high-content imaging, actives raise or lower the signal
Outline: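 Read-out: nuclear DNA content from Hoechst 33342 high-content imaging (20x, six fields/well) after 3.7% formaldehyde fixation, fitted bidirectionally against DMSO. Treatment was 72 h in HepG2, ten concentrations 0.39–200 uM, duplicate, 0.5% DMSO.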

[14] = APR_HepG2_MitoMembPot_1hr: Apredica 1-hour HepG2 Assay for Mitochondrial Membrane Potential (AID 2282675); conditions: imaging, actives raise or lower the signal
Outline: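 HepG2 cells dosed 1 hour with 0.39–200 uM compound in duplicate, 0.5% DMSO final. MitoTracker Red CMXRos (250 nM, 30 min) loaded before formaldehyde fixation; fluorescence quantified by high-content imaging, bidirectional fitting versus DMSO.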

[15] = APR_HepG2_CellLoss_1hr: Apredica 1-hour HepG2 Assay for Cell Loss (AID 2282668); conditions: high-content imaging;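 note: curves fitted both ways against DMSO so gain or loss of cells counts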
Outline: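 HepG2 cells were treated for 1 h with compound at 0.39–200 uM, in duplicate, in 0.5% DMSO. After formaldehyde fixation, Hoechst 33342-stained nuclei were imaged on an ArrayScan to count cells. Data were fitted bidirectionally versus DMSO.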

[16] = APR_HepG2_p53Act_24hr: Apredica 24-hour HepG2 Assay for p53 Activation (AID 2282913); conditions: high-content imaging, actives raise or lower the signal;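 note: p53 protein immunofluorescence averaged per cell in HepG2 with Hoechst nuclei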
Outline: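 Fluorescence imaging of formaldehyde-fixed HepG2 cells labelled for p53 and with Hoechst, 24 h after dosing (0.39–200 uM, duplicate wells, 0.5% v/v DMSO). Signal fitted in both directions relative to DMSO.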

[17] = APR_HepG2_MicrotubuleCSK_1hr: Apredica 1-hour HepG2 Assay for Microtubule CSK Stabilty (AID 2282669); conditions: HepG2 microtubule cytoskeleton imaging, actives raise or lower the signal
Outline: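 HepG2 cells exposed 1 h to 0.39–200 uM compound (0.5% DMSO, duplicates), then formaldehyde-fixed, permeabilized and immunostained for alpha-tubulin with Hoechst nuclei. Imaged by ArrayScan high-content analysis; bidirectional fit versus DMSO.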

[18] = APR_HepG2_StressKinase_1hr: Apredica 1-hour HepG2 Assay for Stress Kinase (AID 2282906); conditions: HepG2 stress kinase (phospho-c-Jun) imaging, actives raise or lower the signal
Outline: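 HepG2 cells dosed 0.39-200 uM (0.5% DMSO) for 1 h, then formaldehyde-fixed. Stress kinase read by phospho-c-Jun immunofluorescence using high-content imaging; bidirectional fit vs DMSO.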

[19] = APR_HepG2_CellLoss_24hr: Apredica 24-hour HepG2 Assay for Cell Loss (AID 2282908); conditions: high-content imaging
Outline: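 Cell number is quantified by fluorescence imaging of Hoechst 33342-stained nuclei following dosing at 0.39–200 uM in 0.5% DMSO. Curves are fitted in both directions from the DMSO baseline.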

Measured: AC50

O=C(NC(=O)c1c(F)cccc1F)Nc1ccc(OC(F)(F)C(F)OC(F)(F)F)c(Cl)c1 (stereo not given)
not listed: [14] | [15] | [16] | [17] | [18] | [19]
inactive: all other assays above

Cc1[nH]c(=O)n(C(C)(C)C)c(=O)c1Cl
not listed: [15] | [16] | [17] | [18] | [19]
inactive: all other assays above

Oc1ccc(Cl)cc1Cc1ccccc1
inactive: [4] | [6] | [8] | [9] | [10] | [11] | [12] | [16] | [13]
active: [1] 114 µM | [15] 118 µM | [3] 112 µM | [9] 34.7 µM and 79.9 µM and 97.3 µM | [10] 43.1 µM and 76.7 µM and 54 µM | [12] 47.2 µM and 157 µM and 159 µM | [16] 80.5 µM and 50.5 µM | [13] 86.3 µM [middle of 4 runs]

N#Cc1c(Cl)c(Cl)c(Cl)c(C#N)c1Cl
active: [4] 8.28 µM | [5] 3.46 µM | [6] 5.34 µM | [14] 61.5 µM | [18] 1.94 µM
not listed: [2] | [7] | [15] | [19]
inactive: all other assays above

CCC(C)Nc1c([N+](=O)[O-])cc(C(C)(C)C)cc1[N+](=O)[O-] (stereo not given)
active: [7] 89 µM | [9] 27.4 µM | [11] 100 µM | [13] 83.7 µM
not listed: [5] | [16] | [17] | [18] | [19]
inactive: all other assays above

CCOC1Oc2ccc(OS(C)(=O)=O)cc2C1(C)C (stereo not given)
not listed: [7] | [14] | [15] | [16] | [18] | [19]
inactive: all other assays above

COP(=O)(OC)OC=C(Cl)Cl
not listed: [7] | [15] | [16] | [19]
inactive: all other assays above

COP(=S)(OC)Oc1ccc(SC)c(C)c1
active: [13] 54.3 µM
not listed: [2] | [5] | [7] | [14] | [18]
inactive: all other assays above

O=C(O)COc1ccc(Cl)cc1Cl
not listed: [2] | [7] | [18] | [19]
inactive: all other assays above

Clc1ccccc1-c1nnc(-c2ccccc2Cl)nn1
active: [11] 59.5 µM
not listed: [5] | [7] | [14] | [16] | [17] | [18]
inactive: all other assays above

O=C1c2ccccc2C(=O)N1SC(Cl)(Cl)Cl
not listed: [2] | [5] | [7] | [15] | [18] | [19]
inactive: all other assays above

COP(=S)(OC)Oc1ccc([N+](=O)[O-])cc1
not listed: [2] | [5] | [7] | [14] | [15] | [19]
inactive: all other assays above

CNC(=O)CSP(=S)(OC)OC
not listed: [5] | [7] | [14] | [15] | [16] | [17] | [18] | [19]
inactive: all other assays above
